Data on 40 targets can be found in the supplement of paper PMC11006884.

Of roughly 6,500 targets only a part is listed; those with a hit were picked by preference. About 2% of all pairs of compound and target were hits.

UniProt Q9ULT8, sequence (Q9ULT8 whole entry, looked up): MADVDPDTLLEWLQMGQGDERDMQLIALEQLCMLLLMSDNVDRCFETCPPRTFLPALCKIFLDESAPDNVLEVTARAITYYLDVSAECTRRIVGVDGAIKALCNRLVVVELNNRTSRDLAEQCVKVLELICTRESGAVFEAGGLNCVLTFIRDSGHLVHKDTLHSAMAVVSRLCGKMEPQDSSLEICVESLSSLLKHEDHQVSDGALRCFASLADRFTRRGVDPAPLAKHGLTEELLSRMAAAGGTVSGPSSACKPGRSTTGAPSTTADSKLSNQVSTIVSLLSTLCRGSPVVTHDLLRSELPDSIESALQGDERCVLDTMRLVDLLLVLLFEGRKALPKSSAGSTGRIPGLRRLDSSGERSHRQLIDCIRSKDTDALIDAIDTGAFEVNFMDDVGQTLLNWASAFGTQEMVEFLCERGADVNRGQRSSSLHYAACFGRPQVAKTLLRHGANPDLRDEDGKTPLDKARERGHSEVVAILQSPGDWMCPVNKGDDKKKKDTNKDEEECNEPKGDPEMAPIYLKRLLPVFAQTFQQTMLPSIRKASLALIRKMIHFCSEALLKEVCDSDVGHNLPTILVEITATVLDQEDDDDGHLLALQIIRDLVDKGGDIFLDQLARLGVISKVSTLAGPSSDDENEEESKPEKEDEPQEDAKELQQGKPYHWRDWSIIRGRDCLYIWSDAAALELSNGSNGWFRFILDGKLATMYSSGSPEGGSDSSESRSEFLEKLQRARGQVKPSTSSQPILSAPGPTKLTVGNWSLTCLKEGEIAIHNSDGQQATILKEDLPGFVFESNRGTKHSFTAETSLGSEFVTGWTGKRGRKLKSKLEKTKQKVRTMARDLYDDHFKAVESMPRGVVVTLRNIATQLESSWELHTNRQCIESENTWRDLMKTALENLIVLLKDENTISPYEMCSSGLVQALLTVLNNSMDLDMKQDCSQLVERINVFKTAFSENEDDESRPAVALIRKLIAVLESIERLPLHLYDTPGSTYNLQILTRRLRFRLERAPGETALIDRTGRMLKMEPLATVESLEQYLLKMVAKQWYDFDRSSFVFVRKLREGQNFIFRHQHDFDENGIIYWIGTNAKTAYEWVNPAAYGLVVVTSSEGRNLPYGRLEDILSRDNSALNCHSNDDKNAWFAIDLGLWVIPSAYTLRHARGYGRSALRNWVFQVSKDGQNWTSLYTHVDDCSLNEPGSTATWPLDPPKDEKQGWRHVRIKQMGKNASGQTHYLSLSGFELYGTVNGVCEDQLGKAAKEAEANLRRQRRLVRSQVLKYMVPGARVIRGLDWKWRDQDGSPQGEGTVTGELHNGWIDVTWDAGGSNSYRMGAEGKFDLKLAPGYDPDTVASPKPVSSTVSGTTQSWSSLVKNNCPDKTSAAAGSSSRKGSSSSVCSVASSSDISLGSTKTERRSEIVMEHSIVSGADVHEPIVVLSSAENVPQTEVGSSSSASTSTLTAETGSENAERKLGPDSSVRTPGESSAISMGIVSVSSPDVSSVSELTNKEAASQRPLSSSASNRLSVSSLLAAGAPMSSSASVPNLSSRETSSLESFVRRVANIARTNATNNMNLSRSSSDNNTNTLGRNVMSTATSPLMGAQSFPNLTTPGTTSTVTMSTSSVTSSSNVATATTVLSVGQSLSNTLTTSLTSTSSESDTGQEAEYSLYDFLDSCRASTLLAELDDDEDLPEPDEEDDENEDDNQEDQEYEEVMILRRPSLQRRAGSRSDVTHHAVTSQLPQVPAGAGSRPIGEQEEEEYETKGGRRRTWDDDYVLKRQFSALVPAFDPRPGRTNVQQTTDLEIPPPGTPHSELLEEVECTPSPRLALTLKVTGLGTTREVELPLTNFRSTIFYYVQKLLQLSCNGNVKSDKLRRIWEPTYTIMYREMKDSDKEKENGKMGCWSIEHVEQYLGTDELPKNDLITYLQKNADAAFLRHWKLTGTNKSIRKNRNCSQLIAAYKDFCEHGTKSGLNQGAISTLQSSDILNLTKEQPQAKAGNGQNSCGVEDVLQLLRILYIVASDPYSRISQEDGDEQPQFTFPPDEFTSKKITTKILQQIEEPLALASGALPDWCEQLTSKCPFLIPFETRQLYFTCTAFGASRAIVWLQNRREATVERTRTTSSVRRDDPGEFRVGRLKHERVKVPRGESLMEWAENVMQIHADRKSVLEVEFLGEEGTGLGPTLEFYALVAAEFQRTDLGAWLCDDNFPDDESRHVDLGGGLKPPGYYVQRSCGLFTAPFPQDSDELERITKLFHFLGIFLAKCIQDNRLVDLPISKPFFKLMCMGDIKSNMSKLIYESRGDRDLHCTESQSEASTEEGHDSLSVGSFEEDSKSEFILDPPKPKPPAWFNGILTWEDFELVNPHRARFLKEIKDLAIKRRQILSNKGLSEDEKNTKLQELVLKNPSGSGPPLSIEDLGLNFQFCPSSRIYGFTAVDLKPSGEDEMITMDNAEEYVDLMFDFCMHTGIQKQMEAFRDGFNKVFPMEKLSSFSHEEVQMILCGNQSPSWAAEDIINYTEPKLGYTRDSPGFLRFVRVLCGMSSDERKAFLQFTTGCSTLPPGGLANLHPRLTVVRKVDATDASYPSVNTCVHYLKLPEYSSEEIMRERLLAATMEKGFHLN
UniProt Q9UER7, sequence (Q9UER7 whole entry, looked up): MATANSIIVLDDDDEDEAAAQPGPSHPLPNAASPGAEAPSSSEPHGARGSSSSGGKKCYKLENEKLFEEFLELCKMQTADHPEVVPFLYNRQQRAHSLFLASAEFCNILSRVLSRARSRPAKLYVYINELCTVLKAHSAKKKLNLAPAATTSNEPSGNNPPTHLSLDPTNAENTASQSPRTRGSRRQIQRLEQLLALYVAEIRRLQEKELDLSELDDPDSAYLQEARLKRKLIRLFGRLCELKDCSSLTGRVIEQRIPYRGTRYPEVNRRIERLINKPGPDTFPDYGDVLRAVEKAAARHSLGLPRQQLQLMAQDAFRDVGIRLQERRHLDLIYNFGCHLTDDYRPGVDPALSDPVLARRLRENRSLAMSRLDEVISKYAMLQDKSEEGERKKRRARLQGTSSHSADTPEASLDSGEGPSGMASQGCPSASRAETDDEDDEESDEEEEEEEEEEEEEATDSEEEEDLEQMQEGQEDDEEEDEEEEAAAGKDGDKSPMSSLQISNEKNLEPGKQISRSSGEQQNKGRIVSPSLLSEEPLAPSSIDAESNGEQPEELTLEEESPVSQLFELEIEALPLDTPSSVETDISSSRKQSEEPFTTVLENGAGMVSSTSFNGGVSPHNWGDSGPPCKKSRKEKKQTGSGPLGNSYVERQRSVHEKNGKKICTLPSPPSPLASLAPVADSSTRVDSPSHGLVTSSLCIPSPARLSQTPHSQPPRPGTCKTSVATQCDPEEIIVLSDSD
UniProt Q9NS86, sequence (Q9NS86 whole entry, looked up): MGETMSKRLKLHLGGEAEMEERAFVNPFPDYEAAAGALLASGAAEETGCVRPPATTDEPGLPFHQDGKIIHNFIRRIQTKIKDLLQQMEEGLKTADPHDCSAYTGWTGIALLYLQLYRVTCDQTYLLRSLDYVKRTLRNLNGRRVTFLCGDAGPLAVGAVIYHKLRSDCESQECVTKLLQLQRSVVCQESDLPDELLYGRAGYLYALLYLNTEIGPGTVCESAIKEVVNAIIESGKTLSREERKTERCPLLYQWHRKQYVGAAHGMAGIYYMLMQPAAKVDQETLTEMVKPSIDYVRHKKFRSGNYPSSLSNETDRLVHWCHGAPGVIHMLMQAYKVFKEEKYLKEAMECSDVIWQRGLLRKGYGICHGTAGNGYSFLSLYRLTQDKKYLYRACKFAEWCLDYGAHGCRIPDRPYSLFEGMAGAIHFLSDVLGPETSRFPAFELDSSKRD
UniProt Q9Y3D8, sequence (Q9Y3D8 whole entry): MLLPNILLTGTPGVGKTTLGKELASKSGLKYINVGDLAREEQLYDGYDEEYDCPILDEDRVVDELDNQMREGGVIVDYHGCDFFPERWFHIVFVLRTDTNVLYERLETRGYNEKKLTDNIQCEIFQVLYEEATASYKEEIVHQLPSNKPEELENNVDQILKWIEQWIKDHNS
UniProt Q9H4H8, sequence (Q9H4H8 whole entry, looked up): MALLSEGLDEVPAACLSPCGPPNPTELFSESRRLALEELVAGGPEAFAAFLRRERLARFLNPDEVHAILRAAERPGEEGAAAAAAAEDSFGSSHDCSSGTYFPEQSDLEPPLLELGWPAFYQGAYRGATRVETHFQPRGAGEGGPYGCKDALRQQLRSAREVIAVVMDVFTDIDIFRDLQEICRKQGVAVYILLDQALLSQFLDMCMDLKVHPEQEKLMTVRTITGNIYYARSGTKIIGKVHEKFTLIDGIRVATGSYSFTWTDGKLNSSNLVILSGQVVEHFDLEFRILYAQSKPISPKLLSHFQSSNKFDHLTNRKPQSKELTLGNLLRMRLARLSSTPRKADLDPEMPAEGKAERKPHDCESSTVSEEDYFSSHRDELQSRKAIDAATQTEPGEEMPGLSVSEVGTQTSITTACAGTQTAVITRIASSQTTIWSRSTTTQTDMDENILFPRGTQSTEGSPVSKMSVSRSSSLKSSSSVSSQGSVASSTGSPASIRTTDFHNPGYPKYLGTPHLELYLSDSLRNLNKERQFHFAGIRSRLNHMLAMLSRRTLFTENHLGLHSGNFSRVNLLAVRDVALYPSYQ
UniProt Q9UGI8, sequence (Q9UGI8 whole entry, looked up): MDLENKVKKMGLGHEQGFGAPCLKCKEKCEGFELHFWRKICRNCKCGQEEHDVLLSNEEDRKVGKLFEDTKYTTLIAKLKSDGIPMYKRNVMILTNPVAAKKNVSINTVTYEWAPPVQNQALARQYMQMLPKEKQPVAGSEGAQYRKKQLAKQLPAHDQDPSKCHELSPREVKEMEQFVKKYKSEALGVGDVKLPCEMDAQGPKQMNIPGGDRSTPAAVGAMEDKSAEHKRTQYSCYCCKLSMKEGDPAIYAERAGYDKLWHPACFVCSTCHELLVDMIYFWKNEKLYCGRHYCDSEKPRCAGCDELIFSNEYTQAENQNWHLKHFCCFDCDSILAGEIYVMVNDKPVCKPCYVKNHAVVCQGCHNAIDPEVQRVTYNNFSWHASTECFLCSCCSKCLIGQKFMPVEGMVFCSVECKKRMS

Compound in this experiment: COC(=O)C#Cc1ccccc1 [methyl 3-phenylpropiolate]
As to the kind of experiment: log2 ratio of iodoacetamide-alkyne labeling of the cysteine site, DMSO over compound (competition); higher = stronger covalent engagement of the cysteine by the compound, active = 1 or more. The settings on record: 500 µM; treatment time 1 h; system: HEK293T cell lysate. In short, it runs like this:
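Three replicates, each with duplicate channels, were prepared from HEK293T lysate (2 mg/mL) treated with vehicle or electrophile at 500 µM for 1 h at ambient temperature. Iodoacetamide alkyne was then applied for 1 h, and samples were clicked to sCIP-TMT reagents, pooled, trypsin-digested overnight at 37 °C, enriched on streptavidin, acid-eluted and analysed on Orbitrap Eclipse LC-MS/MS with FAIMS, with FragPipe quantification. The log2 competition ratio per cysteine is the mean control-channel divided by the mean compound-channel reporter intensity. Cysteines quantified in only one replicate were left out.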
For the target STUB1 C199 (UniProt Q9UNE7), the “log2 ratio of iodoacetamide-alkyne labeling” value (shortened to “log2 ratio”) is 0.493 (inactive).

As for COPS7A C110 (UniProt Q9UBW8), the “log2 ratio” value was 0.0698 (inactive).

For the target ATG3 C182 (UniProt Q9NT62), the “log2 ratio” value was 0.632 (inactive).

On to FAM83D C19 (UniProt Q9H4H8), for which the “log2 ratio” value was 1.11 (active).

Consider WIPI2 C393 (UniProt Q9Y4P8), for which the “log2 ratio” value is 1.22 (active).

Consider UniProt Q9UBD5_C159, for which the “log2 ratio” value was 1.13 (active).

Turning to TBCD C234 (UniProt Q9BTW9), the “log2 ratio” value is 0.281 (inactive).

With DAXX C720 (UniProt Q9UER7), the “log2 ratio” value is 1.35 (active).

Turning to ADD3 C73 (UniProt Q9UEY8), the “log2 ratio” value was 0.00986 (inactive).

For UniProt Q9Y678_C129, the “log2 ratio” value is 0.51 (inactive).

As for ASPSCR1 C224 (UniProt Q9BZE9), the “log2 ratio” value is 1.02 (active).

For the target MACF1 C5049 (UniProt Q9UPN3), the “log2 ratio” value was 0.311 (inactive).

For the target POLDIP2 C143 (UniProt Q9Y2S7), the “log2 ratio” value was 0.786 (inactive).

On to UniProt Q9BXJ9_C465, for which the “log2 ratio” value is 0.109 (inactive).

As to AK6 C53 (UniProt Q9Y3D8), the “log2 ratio” value is 0.109 (inactive).

As to GPHN C293 (UniProt Q9NQX3), the “log2 ratio” value was 1.12 (active).

Regarding TBCD C1175 (UniProt Q9BTW9), the “log2 ratio” value is 0.204 (inactive).

In the case of HEG1 C1360 (UniProt Q9ULI3), the “log2 ratio” value was 1.36 (active).

On to ZYG11B C643 (UniProt Q9C0D3), for which the “log2 ratio” value is 0.222 (inactive).

With ACIN1 C691 (UniProt Q9UKV3), the “log2 ratio” value was 0.212 (inactive).

Consider CHCHD3 C112 (UniProt Q9NX63), for which the “log2 ratio” value is 0.0891 (inactive).

For the target HOOK1 C432 (UniProt Q9UJC3), the “log2 ratio” value is 0.385 (inactive).

Turning to NCDN C3 (UniProt Q9UBB6), the “log2 ratio” value is 1.66 (active).

As to UniProt Q9P2P1_C1222, the “log2 ratio” value was 0.312 (inactive).

Regarding UniProt Q9BVS4_C449, the “log2 ratio” value is 1.18 (active).

Take HECTD1 C1995 (UniProt Q9ULT8): the “log2 ratio” value was 0.345 (inactive).

Regarding LANCL2 C49 (UniProt Q9NS86), the “log2 ratio” value was -0.064 (inactive).

In the case of MDN1 C3492 (UniProt Q9NU22), the “log2 ratio” value was 0.35 (inactive).

CD2AP C540 (UniProt Q9Y5K6): the “log2 ratio” value was 0.456 (inactive).

For DDA1 C25 (UniProt Q9BW61), the “log2 ratio” value was 0.36 (inactive).

As to TES C196 (UniProt Q9UGI8), the “log2 ratio” value was 0.308 (inactive).

As to DDX52 C536 (UniProt Q9Y2R4), the “log2 ratio” value was 0.566 (inactive).

On to MBNL1 C27 (UniProt Q9NR56), for which the “log2 ratio” value is 0.203 (inactive).

As to NOL6 C1034 (UniProt Q9H6R4), the “log2 ratio” value was 1.81 (active).

In the case of UBQLN4 C29 (UniProt Q9NRR5), the “log2 ratio” value was 1.12 (active).

Regarding UPF2 C1107 (UniProt Q9HAU5), the “log2 ratio” value was 0.18 (inactive).

For UniProt Q9UBD5_C158, the “log2 ratio” value was 1.13 (active).

As to FHOD1 C31 (UniProt Q9Y613), the “log2 ratio” value is 0.248 (inactive).

Consider MDN1 C172 (UniProt Q9NU22), for which the “log2 ratio” value was 0.0689 (inactive).

Take FAM120C C14 (UniProt Q9NX05): the “log2 ratio” value was 0.327 (inactive).
